# Reference: the supplement of paper PMC6555819
# Tests used:
# Experiment in all cases: PBM binding z-score (relative to random genomic background probes); higher = stronger binding; sequences stand for … in GC…GCGATTGACAGCGTAGAATGAAGG
# [1] = test system: PPARg:RXRa DBDmut IVT, anti-RXR (DBD mutation: RXRa K156A/R161A, NR concentration 270 nM, RXRa partner concentration 90 nM)
# Outline: (§1)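 Scanned fluorescence from custom Agilent 4×180K protein-binding microarrays was regression-normalized. Binding z-scores use random background probes as reference. Ligand-free nuclear receptor dimers were incubated on the arrays for 1 h and detected with antibodies against each partner (one per run).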
# [2] = test system: PPARg:RXRa IVT, anti-PPARg (NR concentration 270 nM, RXRa partner concentration 90 nM)
# Outline: as §1
# [3] = test system: PPARg DBDmut IVT, anti-PPARg (DBD mutation: PPARg1 K132A/R137A, NR concentration 270 nM)
# Outline: as §1
# [4] = test system: PPARg homodimer (NR concentration 180 nM)
# Outline: as §1
# [5] = test system: PXR:RXRa (NR concentration 270 nM, RXRa partner concentration 90 nM)
# Outline: as §1
# [6] = test system: PXR homodimer (NR concentration 270 nM)
# Outline: as §1
# [7] = test system: RARa:RXR (NR concentration 270 nM, RXRa partner concentration 90 nM)
# Outline: as §1
# [8] = test system: RARa homodimer (NR concentration 270 nM)
# Outline: as §1
# [9] = test system: RARb:RXRa (NR concentration 270 nM, RXRa partner concentration 90 nM)
# Outline: as §1
# [10] = test system: RARb homodimer (NR concentration 270 nM)
# Outline: as §1
# [11] = test system: RARg:RXRa (NR concentration 270 nM, RXRa partner concentration 90 nM)
# Outline: as §1
# [12] = test system: RARg homodimer (NR concentration 270 nM)
# Outline: as §1
# [13] = test system: RXRa DBDmut IVT, anti-RXR (DBD mutation: RXRa K156A/R161A, NR concentration 90 nM)
# Outline: as §1
# [14] = test system: RXRa homodimer (NR concentration 180 nM)
# Outline: as §1
# [15] = test system: THRa:RXRa (NR concentration 90 nM, RXRa partner concentration 90 nM)
# Outline: as §1
# [16] = test system: THRa homodimer (NR concentration 90 nM)
# Outline: as §1
# [17] = test system: VDR homodimer (NR concentration 270 nM)
# Outline: as §1
Sequence,PBM binding z-score [1],PBM binding z-score [2],PBM binding z-score [3],PBM binding z-score [4],PBM binding z-score [5],PBM binding z-score [6],PBM binding z-score [7],PBM binding z-score [8],PBM binding z-score [9],PBM binding z-score [10],PBM binding z-score [11],PBM binding z-score [12],PBM binding z-score [13],PBM binding z-score [14],PBM binding z-score [15],PBM binding z-score [16],PBM binding z-score [17]
CGAACTAGGTCAAAGAACAGTGAAAGGCGACGTA,7.89,8.03,1.2,0.602,0.752,-0.206,1.51,-0.184,3.58,2.03,3.41,4.27,1.3,3,2.06,0.033,0.121
CGAACTGGGTCAAAGGACAGTGAAAGGCGACGTA,7.3,7.89,-0.0176,0.919,1.21,-0.282,2.12,-0.262,3.44,2.58,3.7,3.67,0.996,3.11,1.95,0.161,0.185
CGAACTAGGTCACCAGGACAGTGGAGAGGTTGGA,8.2,8.98,4.11,2.37,1.37,-0.106,2.81,0.103,4.39,3.32,4.53,5.51,1.04,3.27,3.34,1.78,0.74
CGAACTAGGTCAAAGGACAGTGTAAGGCGACGTA,7.92,7.95,-0.12,0.849,1.19,-0.0737,2.22,0.371,3.91,3.11,4.01,4.55,1.32,3.01,2.9,0.826,0.391
ATATGTAGGTTAGGGTCATTCAAAAAGTAGGGAA,6.37,6.88,2.24,2.6,4.47,2.2,5.13,2.37,3.59,3.59,4.25,3.19,2.67,5.4,4.28,3.27,3.17
CGAACTAGATCACCAGGACAGTGAAGAGGTTGGA,3.19,1.58,-0.163,0.192,-0.455,-0.0713,-0.108,-0.196,-0.0219,0.0313,-0.13,0.172,0.251,0.0064,0.901,0.52,-0.172
ATATGTAGTTTAGGGTCATTCAGAAAGTAGGGAA,1.43,2.8,1.5,2.89,4.68,1.83,5.48,1.75,3.42,3.24,4.01,2.73,2.93,5.24,4.29,3.64,4.3
CGACCTAGGTCACCAGGACAGTGAAGAGGTTGGA,4.19,4.65,-0.593,1.87,1.62,-0.328,2.95,-0.595,4.37,3.51,5.3,5.83,1.6,3.92,3.44,1.53,0.503
AGATGTAGGTTAGGGTCATTCAGAAAGTAGGGAA,5.84,6.36,2.37,3.93,4.39,3.03,5.13,3.23,3.39,3.52,3.98,3,2.56,4.81,3.92,3.4,4.44
CGAACTAGGTTACCAGGACAGTGAAGAGGTTGGA,6.94,6.73,2.08,0.829,-0.124,-0.211,0.296,-0.114,1.13,1.01,0.707,1.05,0.48,0.367,1.62,0.878,0.0565
CGAGCTAGGTCACCAGGACAGTGAAGAGGTTGGA,3.94,4.43,-1.08,1.48,1.35,-0.379,2.36,0.327,4.16,3.31,4.21,5.39,1.24,2.97,3.18,1.65,0.493
CGAACTAGGTCACCTGGACAGTGAAGAGGTTGGA,8.17,8.6,-0.299,1.42,1.46,0.15,2.53,-0.115,4.05,3.36,4.43,5.32,1.49,3.36,3.1,1.2,0.466
ATATGTAGGTTATGGTCATTCAGAAAGTAGGGAA,6.83,6.63,2,1.64,0.998,0.449,1.17,1.24,1.4,1.22,1.16,1.22,0.958,1.32,1.05,0.5,0.656
CGAAGTAGGTCAAAGGACAGTGAAAGGCGACGTA,8.31,8.72,4.59,2.49,1.66,0.0557,2.53,0.312,3.93,3.05,4.15,4.75,1.19,3.67,2.1,-0.0786,0.382
CGAACTAGGTCAGCAGGACAGTGAAGAGGTTGGA,7.67,7.57,0.821,0.528,0.361,-0.536,0.95,-0.352,3.61,2.84,2.91,3.91,0.0956,1.51,2,0.264,-0.272
ATATGTAGGTTAGGGTCATTCGGAAAGTAGGGAA,6.55,6.85,4.65,3.85,4.53,1.88,4.88,2.27,3.43,3.62,4.07,3.15,2.51,5.06,4.16,3.3,4.24
ATATGTAGGTTAGGGTCGTTCAGAAAGTAGGGAA,6.06,6.47,2.98,2.38,2.11,1.67,2.37,1.51,1.92,2.05,1.69,1.16,1.52,2.44,2.85,1.95,2.55

Sequence,PBM binding z-score [1],PBM binding z-score [2],PBM binding z-score [3],PBM binding z-score [4],PBM binding z-score [5],PBM binding z-score [6],PBM binding z-score [7],PBM binding z-score [8],PBM binding z-score [9],PBM binding z-score [10],PBM binding z-score [11],PBM binding z-score [12],PBM binding z-score [13],PBM binding z-score [14],PBM binding z-score [15],PBM binding z-score [16],PBM binding z-score [17]
CGAACTGGGTCACCAGGACAGTGAAGAGGTTGGA,7.66,8.73,1.6,1.47,1.55,-0.358,2.52,-0.049,3.73,2.84,4.16,4.22,0.542,3.41,2.91,0.811,0.0235
CTAACTAGGTCAAAGGACAGTGAAAGGCGACGTA,8.56,8.84,1.86,1.28,1.19,-0.0818,2.41,0.599,4.07,3.08,4.05,4.84,1.68,2.97,2.58,0.419,0.409
ATATGTAGGTTAGGGTCATACAGAAAGTAGGGAA,6.63,6.88,2.42,2.62,4.21,1.46,5.03,1.3,3.53,3.48,4.25,3.47,2.26,5.6,4.1,3.09,3.03
CGAACTAGGTCAAAGGACGGTGAAAGGCGACGTA,7.71,8.31,2.26,1.81,0.75,-0.279,2.05,0.114,3.76,2.59,3.97,4.3,1.49,2.68,2.3,-0.112,-0.106
CGAATTAGGTCAAAGGACAGTGAAAGGCGACGTA,8.15,7.88,2.44,2.21,1.46,0.358,2.87,0.296,4.18,3.18,4.17,4.47,1.73,3.37,3.09,1.4,0.401
CGAACTAGGTCAACGGACAGTGAAAGGCGACGTA,8.1,8.37,-0.094,1.63,0.839,-0.0597,1.77,-0.351,3.89,2.82,4.11,4.8,1.34,3.39,2.36,0.45,0.394
ATATGGAGGTTAGGGTCATTCAGAAAGTAGGGAA,2.21,3.8,1.73,2.92,4.32,2.35,4.55,2.05,3.93,3.98,4.17,2.98,2.42,5.24,4.27,3.55,3.4
ATATATAGGTTAGGGTCATTCAGAAAGTAGGGAA,6.92,6.72,2.87,4.26,4.79,2.81,5.43,2.83,3.58,3.6,4.24,3.75,2.67,5.33,4.11,3.76,3.95
CGAACTAGGTCCCCAGGACAGTGAAGAGGTTGGA,3.03,2.5,-1.06,-0.774,-0.741,-0.316,-0.649,-0.996,0.0236,-0.127,-0.281,-0.0988,-0.51,-0.31,0.965,0.258,-0.533
CGAACTAGGTCAAAGGACAGTGCAAGGCGACGTA,7.81,8.11,-0.34,0.639,1.31,-0.108,2.14,-0.256,4.02,3.1,3.95,4.42,1.15,3.24,2.57,0.81,0.767
CGAACTAGGTCACCAGGACAATGAAGAGGTTGGA,7.84,9.01,1.88,1.94,1.49,0.22,2.43,0.0185,4.21,3.4,4.27,5.1,1.58,3.35,3.7,2.12,0.459
CGAACTAGGTCAAAGCACAGTGAAAGGCGACGTA,7.81,8.43,5.29,3.43,1.01,-0.325,1.71,0.149,3.8,2.34,3.89,4.07,1.58,2.66,2.37,0.0185,0.261
CGAACTAGGTGAAAGGACAGTGAAAGGCGACGTA,7.36,7.28,1.83,1.93,-0.398,-0.114,-0.0573,-0.695,1.54,1.15,0.833,1.07,-0.365,0.373,0.672,-0.413,-0.349
CGAACTAGGTCACCAGGACAGTGCAGAGGTTGGA,8.28,8.75,0.713,2.02,1.73,0.15,2.58,0.578,4.14,3.73,4.5,5.27,1.53,3.58,3.36,2.27,0.862
CGAACTAGGTCACAAGGACAGTGAAGAGGTTGGA,8.39,9.03,1.5,3.52,1.25,0.516,2.14,0.713,4.09,3.36,4.24,4.8,1.32,3.1,3.33,1.7,0.816
CAAACTAGGTCACCAGGACAGTGAAGAGGTTGGA,8.41,8.88,1.44,2.71,1.87,0.166,2.97,0.827,4.28,3.44,4.56,5.51,1.54,3.75,3.77,2,1.03
